A short description of test [1]: Nuclear factor erythroid 2-related factor 2/antioxidant responsive element (Nrf2/ARE) small molecule agonists: qHTS cell viability counter screen in human keratinocytes (AID 1919968; active = well fitted curve in the direction sought with a large enough effect in the repeat runs; an effect the other way counts as inactive or inconclusive; note: nearly all actives have a fitted effect of over 55% in size; note: potency is the fitted concentration of half-maximal effect). The method in brief:
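In human HaCaT keratinocytes stably expressing an ARE-driven luciferase, compound exposure lasted 23 h at 37 C under 5% CO2. Viable cells are quantified with a protease-based fluorogenic reagent (CellTiter-Fluor) read 1 h after addition.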
A general note: In qHTS, concentration-response curves come from the screen itself.

The target of test [2] is Gonadotropin-releasing hormone receptor (Homo sapiens) (UniProt P30968). Nature of the test: Human gonadotropin-releasing hormone receptor (GnRHR) small molecule agonists, calcium flux assay in GnRHR-HEK293 cells (AID 1920063). Note: nearly all actives have a fitted effect of over 35% in size. The method in brief: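 Intracellular calcium rise is the read-out: engineered human GnRHR HEK293 cells, dye-loaded, are exposed to DMSO-dissolved compounds and fluorescence at Ex/Em 480/540 is tracked for 3 min.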
In general terms: Calcium assays in cells follow changes in intracellular calcium, usually with a dye or a luminescent sensor.

In test [3] the target is KiSS-1 receptor (Homo sapiens) (UniProt Q969F8). Kind of test: Human kisspeptin (KISS1R) small molecule agonists, calcium flux assay in KISS1R-HEK293 cells (AID 1920064; active = well fitted curve in the direction sought with a large enough effect in the repeat runs; an effect the other way counts as inactive or inconclusive). The method, boiled down:
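Concentration-response testing used 15 concentrations in triplicate on human KISS1R-expressing HEK293 cells. Calcium-dependent fluorescence (Ex/Em 480/540) was followed kinetically for 3 min after compound transfer.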

Test [4] is described as follows: G protein-coupled receptor (GPCR) small molecule agonists, calcium flux assay: HEK293 wild type cell line counter screen (AID 1920065). The method in brief:
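Fluorescence intensity signals activation. After overnight (18 h) culture and a 1 h calcium dye load at 37 C, compounds are added by pin tool and the plate read at 480/540 nm for 3 min in 1 s steps.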

A short description of test [5]: p53 small molecule agonists, cell-based qHTS assay with human liver microsomes (AID 1963577). The method in brief:
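p53RE-bla cells, 4,000/well, compound added after 5 h, with human liver microsomes 0.5 mg/mL and NADPH 0.5 mg/mL final; 16 h at 37 C, then LiveBLAzer 2 h RT, fluorescence.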

A short description of test [6]: p53 small molecule agonists, cell-based qHTS assay with rat liver microsomes (AID 1963578). The method in brief:
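p53RE-bla cells, 4,000/well, pre-incubated 5 h, then given compounds plus rat liver microsomes (0.5 mg/mL final) and NADPH (0.5 mg/mL final). Incubation 16 h at 37 C; beta-lactamase reporter read by LiveBLAzer fluorescence after 2 h at room temperature.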

The nature of test [7]: p53 small molecule agonists, cell-based qHTS assay with human liver microsomes: qHTS cell viability counter screen (AID 1963579). Note: nearly all actives have a fitted effect of over 45% in size. The method, boiled down: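 p53RE-bla cells, 4,000/well, dosed 5 hours after plating, with human liver microsomes (0.5 mg/mL final) plus NADPH (0.5 mg/mL final), 16 hours at 37 C. Viability read as CellTiter-Glo luminescence after 30 min at room temperature.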

The nature of test [8]: p53 small molecule agonists, cell-based qHTS assay with rat liver microsomes: qHTS cell viability counter screen (AID 1963580). Note: nearly all actives have a fitted effect of over 45% in size. The method in brief:
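Counter screen for cytotoxicity under metabolic activation: rat liver microsomes and NADPH, 0.5 mg/mL final each, added with compounds to p53RE-bla HCT-116 cells; 16 h at 37 C, then ATP luminescence read.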

Test [9] is described as follows: p53 small molecule agonists, cell-based qHTS assay (AID 1963582; active = well fitted activation curve with a large enough effect in the signal ratio in the repeat runs, not every such curve was filed as active; the % refers to the signal ratio; note: potency is the fitted concentration of half-maximal effect). The method in brief: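 After plating, p53RE-bla cells sat 5 h in the incubator; compounds or DMSO vehicle were pinned in; a 16 h incubation at 37 C followed; FRET substrate was added and, 2 h later at RT, fluorescence was measured.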
Test [10] addresses 5-hydroxytryptamine receptor 2A (Homo sapiens) (UniProt P28223). Nature of the test: 5-hydroxytryptamine receptor 2A (HTR2A) small molecule antagonists, cell-based qHTS assay (AID 1963586). Note: nearly all actives have a fitted effect of over 45% in size. The method, boiled down:
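CHO cells stably expressing human HTR2A were plated for 18 h at 37 C, then loaded with calcium dye for 1 h. Compounds were preincubated 5 min at room temperature before DOI (4 nM solution) was added. Kinetic fluorescence was read for 3 min.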

The target is the same in test [11]. Nature of the test: 5-hydroxytryptamine receptor 2A (HTR2A) small molecule agonists, cell-based qHTS assay (AID 1963587). Note: nearly all actives have a fitted effect of over 30% in size. The method, boiled down: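 HTR2A-CHO cells, plated 18 h at 37 C/5% CO2, dye-loaded 1 h at 37 C; compounds in DMSO added by pin tool (agonist mode). Intracellular calcium flux read as kinetic fluorescence on FDSS over 2 min at 1 s intervals.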

A short description of test [12]: cAMP Responsive Elements (CRE) small molecule agonists, cell-based qHTS assay (AID 1963590). The method, boiled down:
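Compound exposure lasted 3 h at 37 C/5% CO2 in CRE-bla HEK 293T cells grown in assay medium with 10% dialyzed FBS and 25 mM HEPES. Reporter signal came from LiveBLAzer B/G FRET substrate, 2 h, room temperature.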

Test [13] is described as follows: cAMP Responsive Elements (CRE) small molecule antagonists, cell-based qHTS assay (AID 1963591; active = well fitted inhibition curve with a large enough effect in the signal ratio in the repeat runs, not every such curve was filed as active; the % refers to the signal ratio). The method in brief:
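Stimulation used NKH477 at a final 0.25 uM for 3 h in compound-treated CRE-bla HEK293T cells, seeded 18 h beforehand. Reporter activity was measured with LiveBLAzer B/G FRET substrate after 2 h at room temperature.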

Test [14] concerns the target Beta-2 adrenergic receptor (Homo sapiens) (UniProt P07550). Nature of the test: Adrenergic beta2 receptor (ADRB2) small molecule agonists, cell-based qHTS assay (AID 1963593).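 Note: CHO cells stably overexpressing human ADRB2.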 The method, boiled down: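 CHO cells stably over-expressing ADRB2 were plated overnight at 37C, then dosed with compounds plus a stimulation mix containing 100uM IBMX and 25uM Ro-20-1724 for 0.5hr at room temperature. cAMP was measured by HTRF competition, 1hr.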

Test [15] concerns the target D(2) dopamine receptor (Homo sapiens) (UniProt P14416). Nature of the test: Dopamine D2 receptor (DRD2) small molecule agonists, cell-based qHTS assay (AID 1963594). Note: nearly all actives have a fitted effect of over 35% in size. Note: potency is the fitted concentration of half-maximal effect. The method, boiled down:
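HEK293 cells stably expressing DRD2 were cultured 24 h at 37 C, then given Ro20-1724 (0.1 mM final) and compounds for 10 min at room temperature. NKH477 (200nM) was then added for 30 min. cAMP was read by HTRF.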

For test [16] the target is unchanged. Kind of test: Dopamine D2 receptor (DRD2) small molecule antagonists, cell-based qHTS assay (AID 1963595; active = well fitted inhibition curve with a large enough effect in the signal ratio in the repeat runs, with a control signal flat; the % refers to the signal ratio). The method, boiled down:
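HEK293 cells stably expressing DRD2, preincubated with 0.1 mM Ro20-1724 and compounds 10 min, were stimulated with 200 nM NKH477 plus 12 nM quinpirole for 30 min at room temperature; cAMP measured by HTRF (665/620 nm).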

In test [17] the target is Muscarinic acetylcholine receptor M1 (Homo sapiens) (UniProt P11229). Kind of test: Cholinergic receptor muscarinic 1 (CHRM1) small molecule antagonists, cell-based qHTS assay (AID 1963588). Note: nearly all actives have a fitted effect of over 40% in size. The method in brief: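 Compounds were tested at 15 concentrations in three independent runs. Dye-loaded CHRM1-CHO cells were exposed 5 min at room temperature before stimulation by acetylcholine added at 50nM. Intracellular calcium was read kinetically on FDSS for 3 min.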

The target is the same in test [18]. Nature of the test: Cholinergic receptor muscarinic 1 (CHRM1) small molecule agonists, cell-based qHTS assay (AID 1963589). Note: nearly all actives have a fitted effect of over 35% in size. The method in brief:
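Fluorescent calcium dye reports M1 activation in stably transfected CHO cells. Compounds, 15 concentrations, added after 1 h dye loading at 37 C; kinetic reading at 1 sec intervals.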

Test [19] has as its target Beta-2 adrenergic receptor (Homo sapiens) (UniProt P07550). Kind of test: Adrenergic beta2 receptor (ADRB2) small molecule antagonists, cell-based qHTS assay (AID 1963592). Note: series mostly up to about 92 µM; nearly all actives have a fitted effect of over 50% in size. The method in brief: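 Assay format: CHO-ADRB2 cells, 18-20hr seeding at 37C/5% CO2, then compound plus 1nM isoproterenol agonist mix for 0.5hr RT. Homogeneous time-resolved fluorescence cAMP detection after 1hr, expressed as 665/615 nm ratio.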

Test [20] is described as follows: p53 small molecule agonists, cell-based qHTS assay: qHTS cell viability counter screen (AID 1963581). Note: nearly all actives have a fitted effect of over 45% in size. Note: potency is the fitted concentration of half-maximal effect. The method, boiled down:
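Luminescence from CellTiter-Glo, reflecting ATP content, serves as the cytotoxicity measure; it is taken after the 2 h reporter substrate step in HCT-116 p53RE-bla cells dosed for 16 h at 37 C.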

Values without a mark were called inactive. Inconclusive results are not listed. Calls of active or inactive are those of the source. Unless noted, calls come from the whole dose curve.

Gonadotropin-releasing hormone receptor (Homo sapiens), sequence (P30968 whole entry, looked up): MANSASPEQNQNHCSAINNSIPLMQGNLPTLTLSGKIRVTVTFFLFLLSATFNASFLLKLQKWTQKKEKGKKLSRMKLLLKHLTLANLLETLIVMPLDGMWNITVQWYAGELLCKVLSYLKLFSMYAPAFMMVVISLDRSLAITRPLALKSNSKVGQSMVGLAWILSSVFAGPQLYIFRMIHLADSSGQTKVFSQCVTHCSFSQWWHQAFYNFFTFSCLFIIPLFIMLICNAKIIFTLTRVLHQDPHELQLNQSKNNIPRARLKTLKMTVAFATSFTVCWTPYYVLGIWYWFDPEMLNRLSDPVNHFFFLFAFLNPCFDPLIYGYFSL
D(2) dopamine receptor (Homo sapiens), sequence (P14416 whole entry, looked up): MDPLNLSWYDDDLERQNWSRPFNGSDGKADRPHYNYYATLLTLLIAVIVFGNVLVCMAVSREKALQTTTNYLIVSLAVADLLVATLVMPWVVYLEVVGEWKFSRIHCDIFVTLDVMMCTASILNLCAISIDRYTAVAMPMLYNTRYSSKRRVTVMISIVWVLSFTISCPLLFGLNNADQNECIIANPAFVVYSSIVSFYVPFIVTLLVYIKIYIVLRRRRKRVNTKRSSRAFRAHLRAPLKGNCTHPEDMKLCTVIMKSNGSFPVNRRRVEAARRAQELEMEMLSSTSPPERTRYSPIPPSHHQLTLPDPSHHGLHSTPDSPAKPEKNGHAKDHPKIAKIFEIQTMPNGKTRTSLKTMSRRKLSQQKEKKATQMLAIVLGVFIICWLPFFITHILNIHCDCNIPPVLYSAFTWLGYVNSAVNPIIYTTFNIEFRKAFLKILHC
KiSS-1 receptor (Homo sapiens), sequence (Q969F8 whole entry, looked up): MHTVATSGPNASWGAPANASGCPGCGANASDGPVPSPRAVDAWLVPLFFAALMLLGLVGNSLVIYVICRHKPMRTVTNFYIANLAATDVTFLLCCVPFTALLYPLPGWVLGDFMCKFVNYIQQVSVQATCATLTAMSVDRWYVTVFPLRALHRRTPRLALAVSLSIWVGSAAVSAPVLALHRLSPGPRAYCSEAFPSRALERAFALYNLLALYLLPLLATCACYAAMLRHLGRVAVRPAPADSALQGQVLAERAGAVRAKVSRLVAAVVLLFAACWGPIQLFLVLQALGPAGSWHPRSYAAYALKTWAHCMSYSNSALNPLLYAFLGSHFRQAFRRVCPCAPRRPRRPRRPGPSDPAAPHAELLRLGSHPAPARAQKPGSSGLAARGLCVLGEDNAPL
Beta-2 adrenergic receptor (Homo sapiens), sequence (P07550 whole entry, looked up): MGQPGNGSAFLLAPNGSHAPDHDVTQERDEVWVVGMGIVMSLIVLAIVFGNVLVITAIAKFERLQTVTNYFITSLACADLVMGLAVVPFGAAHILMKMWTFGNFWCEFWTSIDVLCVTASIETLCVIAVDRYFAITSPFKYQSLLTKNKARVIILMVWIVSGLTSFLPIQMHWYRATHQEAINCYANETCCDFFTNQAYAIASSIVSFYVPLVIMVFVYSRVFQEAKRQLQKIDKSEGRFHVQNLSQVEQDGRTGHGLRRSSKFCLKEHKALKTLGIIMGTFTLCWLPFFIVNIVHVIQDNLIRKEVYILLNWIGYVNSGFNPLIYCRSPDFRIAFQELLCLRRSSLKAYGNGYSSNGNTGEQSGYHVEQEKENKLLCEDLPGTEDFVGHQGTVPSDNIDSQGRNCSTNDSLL
Muscarinic acetylcholine receptor M1 (Homo sapiens), sequence (P11229 whole entry, looked up): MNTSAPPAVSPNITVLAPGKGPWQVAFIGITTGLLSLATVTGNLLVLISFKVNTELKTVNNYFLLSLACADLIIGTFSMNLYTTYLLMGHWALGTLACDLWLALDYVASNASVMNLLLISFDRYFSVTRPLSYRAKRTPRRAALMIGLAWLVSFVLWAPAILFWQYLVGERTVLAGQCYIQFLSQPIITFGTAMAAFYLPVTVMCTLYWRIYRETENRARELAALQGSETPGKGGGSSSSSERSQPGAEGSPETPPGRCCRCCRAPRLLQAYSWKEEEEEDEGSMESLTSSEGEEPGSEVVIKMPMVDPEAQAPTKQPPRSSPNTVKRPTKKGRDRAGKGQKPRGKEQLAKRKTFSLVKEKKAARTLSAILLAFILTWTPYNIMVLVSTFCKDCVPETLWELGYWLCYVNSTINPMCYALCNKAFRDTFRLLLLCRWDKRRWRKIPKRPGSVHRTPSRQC
5-hydroxytryptamine receptor 2A (Homo sapiens), sequence (P28223 whole entry, looked up): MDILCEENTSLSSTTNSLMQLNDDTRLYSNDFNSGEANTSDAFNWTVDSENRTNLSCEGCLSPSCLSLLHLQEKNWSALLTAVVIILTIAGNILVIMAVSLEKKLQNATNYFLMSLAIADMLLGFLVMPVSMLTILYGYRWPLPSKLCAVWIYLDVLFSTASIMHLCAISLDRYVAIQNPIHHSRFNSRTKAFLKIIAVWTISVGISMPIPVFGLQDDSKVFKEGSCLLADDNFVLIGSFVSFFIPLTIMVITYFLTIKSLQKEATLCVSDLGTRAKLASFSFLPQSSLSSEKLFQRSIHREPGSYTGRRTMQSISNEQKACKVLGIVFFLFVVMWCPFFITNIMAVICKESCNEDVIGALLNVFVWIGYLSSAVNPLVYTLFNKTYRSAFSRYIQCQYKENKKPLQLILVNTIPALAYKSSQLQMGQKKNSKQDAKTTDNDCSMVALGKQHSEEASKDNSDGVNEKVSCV

With `CC(=O)CC(=O)Nc1ccc(S(=O)(=O)O)cc1`, the Potency result in test [1], in [2], in [3], in test [4], in test [5] and in test [6] was “inactive” throughout. In addition, the Potency result in test [7], in test [8], in test [9], in test [10], in test [11] and in test [12] was “inactive” each time. In addition, the Potency entry in test [13], in test [14], in test [15] and in test [16] was “inactive” throughout.
Consider `NC1=NCC2c3ccccc3Cc3ccccc3N12` (centres undefined), for which the Potency result in test [1], in test [2], in [3], in [4], in test [5] and in test [6] was “inactive” throughout. Moreover, the Potency entry in test [7], in [8], in [9], in [11], in [17] and in test [18] was “inactive” throughout. Also, the Potency result in test [13], in test [19] and in test [16] was “inactive” in each case. The Potency in [15] was 4.92 µM (active).
Turning to `OCCN1CCN(CCO)CC1`, the Potency result in [1], in test [2], in test [3], in test [4], in test [5] and in test [6] was “inactive” throughout. The Potency entry in test [7], in test [8], in [20], in test [10], in test [11] and in test [17] was “inactive” each time. The Potency entry in [18], in [12], in test [13], in [19], in [15] and in test [16] was “inactive” in each case.
On to `O=C(NOCC1CC1)c1ccc(F)c(F)c1Nc1ccc(I)cc1Cl`, for which the Potency was 29.8 µM (active) in [1] and 19.9 µM (active) in test [9]. The Potency result in [2], in test [3], in [4], in test [5], in test [6] and in test [7] was “inactive” each time. The Potency entry in test [8], in test [20], in test [11], in test [17], in test [18] and in test [19] was “inactive” each time. Also, the Potency result in test [15] and in test [16] was “inactive” in each case.
With `Oc1ccc2ccccc2c1`, the Potency entry in test [1], in test [2], in test [3], in [4], in [5] and in test [6] was “inactive” throughout. The Potency result in test [7], in test [8], in test [9], in test [10], in test [11] and in test [17] was “inactive” throughout. For the same compound, the Potency entry in test [18], in test [13], in test [19], in test [15] and in test [16] was “inactive” in each case.
In the case of `CCCCCSCCCCC`, the Potency entry in test [1], in [2], in test [3], in [4], in test [5] and in [6] was “inactive” in each case. Moreover, the Potency entry in [7], in test [8], in test [20], in test [11], in test [12] and in test [13] was “inactive” throughout. The Potency result in test [19], in [14], in test [15] and in test [16] was “inactive” throughout.
Regarding `CC(C)(C)c1ccc(C(=O)CCCN2CCC(OC(c3ccccc3)c3ccccc3)CC2)cc1`, the values for the Potency in [1] and in [20] were 6.68 µM (active) and 11.2 µM (active), respectively. Besides, the Potency entry in [2], in test [3], in test [4], in test [5], in test [6] and in [7] was “inactive” throughout. Moreover, the Potency result in test [8] and in [19] was “inactive” in each case.
Consider `C[C@@H]1C[C@H]2O[C@@]3(O[C@@H]2C(C)(C)O)[C@H](O)[C@@]2(C)[C@@H]4CC[C@H]5C(C)(C)[C@@H](O[C@@H]6OC[C@@H](O)[C@H](O)[C@H]6O)CC[C@@]56C[C@@]46CC[C@]2(C)[C@@H]13`, for which the Potency result in [1], in [2], in test [3], in [4], in test [5] and in test [6] was “inactive” throughout. Moreover, the Potency result in test [7], in test [8], in test [20], in test [11], in test [17] and in [18] was “inactive” each time. Also, the Potency entry in test [19], in [15] and in test [16] was “inactive” throughout.

Values taken from PubChem BioAssay (Tox21).
